Several values for one entry are separate records, joined by “and”; a condition that tells them apart may be missing. Identical values can stand only once. Unmarked numbers belong to inactive results.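 The calls were made as follows: active = AUC reduced over 20% with Padj below 0.05 in at least 2 of 3 replicates; inactive = otherwise.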
Experiments:
[1] = test system: Roseburia intestinalis; assay: growth AUC relative to DMSO control (median of replicates) (fraction); higher = more growth (less inhibition), active = hit call of the paper; conditions: 20 µM; 24 h
In short: (§1)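 Starting at OD600 0.05, gut bacterial monocultures in mGAM were grown anaerobically at 37 °C with 20 µM compound (1% DMSO) under pierced gas-permeable seals. OD600 was read every hour for 24 h, and the lowest OD of each curve was set to 0. Area under the growth curve was normalised to the plate median of solvent-only wells, or to row and column medians on the industrial chemical plate, and the median of three biological replicates grown on separate days is given.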

[2] = test system: Streptococcus salivarius; assay: as above; conditions: 20 µM; 24 h
In short: as §1

Row | SMILES | growth AUC [1] | growth AUC [2]
1 | S=C1NCCN1 | 1.01 | 0.992
2 | CC(Oc1ccc(Oc2ncc(C(F)(F)F)cc2Cl)cc1)C(=O)O (centres undefined) | 1.03 | 0.981
3 | Clc1ccc(C2(Cn3cncn3)OCCO2)c(Cl)c1 | 0.948 | 0.915
4 | O=S1OC[C@@H]2[C@H](CO1)[C@]1(Cl)C(Cl)=C(Cl)[C@@]2(Cl)C1(Cl)Cl (some centres undefined) | 0.954 and 0.949 | 0.954 and 0.864
5 | N#Cc1c[nH]cc1-c1cccc(Cl)c1Cl | 1.14 | 0.929
6 | CCCCN(CC)C(=O)SCCC | 1.03 | 0.996
7 | O=[N+]([O-])/N=C1\NCCN1Cc1ccc(Cl)nc1 | 0.955 | 0.97
8 | CC1CCCCC1NC(=O)Nc1ccccc1 (mixture of isomers) | 0.985 | 1.02
9 | CC(C)[C@@H](Nc1ccc(C(F)(F)F)cc1Cl)C(=O)OC(C#N)c1cccc(Oc2ccccc2)c1 (some centres undefined) | 0.961 | 1.01
10 | Cc1cc(Cl)ccc1N=CN(C)C | 1.02 | 0.998
11 | Oc1ccc(C(c2ccc(O)cc2)(C(F)(F)F)C(F)(F)F)cc1 | 0.661 (active) | 0.85
12 | CN(C)C(=O)Nc1cccc(C(F)(F)F)c1 | 0.979 | 0.991

— the supplement of paper PMC12669032
